In all, about 360,000 compounds went through this assay and about 2,400 (0.67%) were called active. Only a selection was taken, and actives are over-represented in it overall. Values without a mark were called inactive.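 How the source made its calls: active means activation above a run cutoff, the mean activation of all tested compounds plus 3 SD (cut at about 14% in these data); inactive means the rest.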
These compounds were tested against 5-hydroxytryptamine receptor 2A (Mus musculus) (UniProt P35363) (assay: activation of mouse 5-HT2A receptor – cell-based, luminescence, primary screen (AID 624169;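 further: 0% = plate median of compound wells and 100% = 30 µM serotonin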)). Details: CHO-K1 mHTR2A beta-arrestin complementation, at 7.6 µM, active compounds read high, percent of 30 µM serotonin response.
Sequence of 5-hydroxytryptamine receptor 2A (Mus musculus) (P35363 whole entry, looked up): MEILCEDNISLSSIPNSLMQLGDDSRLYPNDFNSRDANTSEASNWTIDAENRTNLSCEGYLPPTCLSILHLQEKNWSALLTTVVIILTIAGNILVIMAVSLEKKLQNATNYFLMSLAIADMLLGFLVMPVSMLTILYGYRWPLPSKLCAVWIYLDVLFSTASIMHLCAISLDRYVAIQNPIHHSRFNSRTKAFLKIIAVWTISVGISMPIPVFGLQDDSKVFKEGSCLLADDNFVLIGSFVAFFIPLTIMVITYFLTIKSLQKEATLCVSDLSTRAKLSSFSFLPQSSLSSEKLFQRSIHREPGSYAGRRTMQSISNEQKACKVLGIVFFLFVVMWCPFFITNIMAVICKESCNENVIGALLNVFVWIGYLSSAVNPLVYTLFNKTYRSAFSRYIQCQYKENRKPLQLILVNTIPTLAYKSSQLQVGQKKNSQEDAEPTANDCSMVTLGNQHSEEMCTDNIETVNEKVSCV
Work on Cc1c(C(C)(C)O)[nH]c2ccc(C#N)cc12 yielded an activation of 3.5%. Compound CN1OC[C@@H]2CN[C@H](c3ccc(-c4ccccc4)cc3)C[C@@H]21 has an activation of -5.82%. COc1ccc(NC(=O)CC2COc3ccccc3O2)c(OC)c1 (centres undefined) gave an activation of 2.64%. CSc1ncnc2c1ncn2CCCNCc1cccs1 was tested, and the activation was 19.2% (active). Cn1c(=NC(=O)c2cnccn2)sc2ccccc21 was tested, and the activation was -2.18%. With CCCCn1nc(C(=O)Nc2cccc(C(=O)NC3CC3)c2)c2ccccc2c1=O the activation was 2.3%. With CCOCCCNC(=O)C(=O)NCCCOCC the activation was 0.95%. Cc1ccc2cc(CN(c3ccc(C)c(C)c3)S(C)(=O)=O)c(=O)[nH]c2c1 gave an activation of -0.92%. Cc1ccc(Cn2cc(CN3CC(N4CCN(C)CC4)CS3(=O)=O)nn2)cc1 (centres undefined) gave an activation of -3.17%. In the case of CC(C)(C)C(=O)OCc1nc(-c2ccc(O)c(O)c2)cs1, the activation is reported as 14.9% (active). With COc1ccc(C2c3[nH]c4ccccc4c3C[C@H]3C(=O)N(CC(C)C)CC(=O)N23)c(OC)c1 (some centres undefined) the activation was 26.6% (active). In the case of O=C(c1ccco1)N1CCN(C(=O)c2ccc(COc3ccc(F)cc3)o2)CC1, the activation is reported as 2.33%. O=S(=O)(Cc1cc(Cl)nc(-c2cccnc2)n1)c1ccccc1 was tested, and the activation was -2.49%. For CCCCNc1c(-c2cccc(Sc3ccc(OC)cc3)c2)nc2ccccn12, the activation was 23.6% (active). COc1ccc(/C(O)=C2/C(=O)C(=O)N(c3nc(C)c(C)s3)C2c2ccco2)cc1 (centres undefined) showed an activation of 0.59%. CC(C)(C)NC(=O)C(=O)NCc1ccncc1 was tested, and the activation was -5.23%. In the case of Cc1cccnc1C(NC(=O)C1CCN(Cc2ccc(Cl)c(Cl)c2)CC1)c1ccc(Cl)cc1 (centres undefined), the activation is reported as 16.4% (active). CCn1cc(C(=O)N2CC=C(c3ccccc3)CC2)c(=O)c2ccc(C)nc21 showed an activation of -3.76%. With CC(=O)Nc1cc(-c2ccccc2F)cn2c(-c3cccc(C(F)(F)F)c3)cnc12 the activation was 1.96%. In the case of COc1ccc(/C=N/Nc2ccccc2C(=O)O)cc1, the activation is reported as 15.9% (active). With Cc1ccc(S(=O)(=O)N2CCN(Cc3cccc(C)c3O)CC2)cc1 the activation was -3.27%. Work on O=Cc1cn(CCOc2ccc(F)cc2)c2ccccc12 yielded an activation of -3.3%. Work on O=C(NC(c1ccc(Cl)cc1)c1cnccn1)C1CCN(Cc2ccc(Cl)cc2)CC1 (centres undefined) yielded an activation of -6.28%. For O=C(Nc1ccc2c(c1)[C@@H]1C[C@@H](CC(=O)N3CCCCC3)O[C@@H](CO)[C@@H]1O2)NC1CCCCC1, the activation was 15.4% (active). Work on O=C(Nc1ccc2sc3ccccc3c(=O)c2c1)c1ccccc1Cl yielded an activation of -3.04%. Cc1ccc(NC(=O)CSc2nnc(CNC(=O)c3ccccc3F)o2)cc1 showed an activation of -0.39%. Work on COCCCN1C(=O)c2ccc(C(=O)OCC(=O)NCc3ccccc3OC)cc2C1=O yielded an activation of -1.38%. CCCCn1c(N)c(N(CC(C)C)C(=O)CN(C)S(=O)(=O)c2ccc(F)cc2)c(=O)[nH]c1=O showed an activation of 2.45%. For COc1ccc(S(=O)(=O)NC(C)c2ccccc2)cc1C(=O)N1CCCCC1 (centres undefined), the activation was 4.88%. In the case of S=C(Nc1ccc(Cl)cc1Cl)N1CCCC1, the activation is reported as -3.15%. COc1ccc(/C=N/NC(=O)C(C)N(c2ccc(OC)cc2)S(C)(=O)=O)cc1 (centres undefined) gave an activation of -1.2%. In the case of Cc1cc(O)c(C2(O)C(=O)Nc3ccccc32)cc1C (centres undefined), the activation is reported as -4.53%. With O=C1CCC(C(=O)Nc2ccc(OC(F)F)cc2)N1 (centres undefined) the activation was 2.5%. In the case of C=CCn1c(=NC(=O)c2ccc(S(=O)(=O)N3CCCC3)cc2)sc2cc(NC(C)=O)ccc21, the activation is reported as 1.21%. Work on N#Cc1c(NC(=O)C2CC(Cl)=CCC2C(=O)O)sc2c1CCCCC2 (centres undefined) yielded an activation of 5.86%. For N#CC1=C(SCc2ccc(C#N)cc2)N=C(N)C(c2nc(-c3ccccc3)cs2)C12CCCCC2 (centres undefined), the activation was -0.07%. Compound COc1ccc(/C=N/NC(=O)Cn2cc(C(F)(F)F)ccc2=O)cc1 has an activation of -1.47%. In the case of CC(=O)N1c2ccc(S(=O)(=O)N3CCC(C(=O)NCc4ccc(F)cc4)CC3)cc2CC1C (centres undefined), the activation is reported as 5.7%. With O=C(OCC(=O)N1CCOCC1)c1ccc2ccccc2c1 the activation was 14.5% (active). CCCNS(=O)(=O)c1ccc(CCC(=O)N2CCCC2)cc1 showed an activation of 0.26%. With CSc1nsc(SCC(=O)Nc2cc(C(=O)O)ccc2C)n1 the activation was 15.6% (active). Work on O=C(c1ccco1)N1CCN(Cc2cccc(C(F)(F)F)c2)CC1 yielded an activation of 11.3%. With O=C(c1cccs1)N1CCN(Cc2ccc3c(c2)OCO3)CC1 the activation was 25.9% (active). For Nc1c(N(CCO)C(=O)C2CCCCC2)c(=O)[nH]c(=O)n1Cc1ccccc1, the activation was -0.82%. Cc1cc(C(=O)NNS(=O)(=O)c2ccccc2C(F)(F)F)nn1C(C)(C)C gave an activation of -0.74%. CC(C)Oc1ccc(Cc2n[nH]c(=S)n2Cc2ccccc2)cc1Cl showed an activation of 0.66%. With COC(=O)Cn1nc(-c2ccccc2)c2cc(Cl)ccc21 the activation was 18.3% (active). CSc1ncnc2c1ncn2CCCNCC(C)c1ccccc1 (centres undefined) showed an activation of -3.42%. For O=C(NCCCN1CCN(c2ccccc2F)CC1)C1CCC(=O)N1C1CCCCC1 (centres undefined), the activation was 16.5% (active). O=S(=O)(Nc1cccc(-c2ccc(N3CCOCC3)nn2)c1)c1ccc(Cl)c(Cl)c1 was tested, and the activation was -3.29%. N#Cc1c(NC(=O)C2CCCO2)sc2c1CCCCC2 (centres undefined) showed an activation of 0.23%. In the case of C/C(=N\NC(=S)NC1CCCCC1)c1ccc(C)o1, the activation is reported as 21.6% (active). With O=C(NCc1ccco1)c1cnn2c(C(F)(F)F)cc(-c3ccco3)nc12 the activation was 0.02%. Compound Cc1ccc(OC(=O)c2ccccc2C(=O)OCC(F)(F)C(F)F)cc1 has an activation of -7.85%. Compound CN(c1ccc(O)cc1)c1nc(-c2cccnc2)cs1 has an activation of -2.76%. For COc1ccc(N2CC(C(=O)NCCN3C(=O)S/C(=C\c4cccnc4)C3=O)CC2=O)c(OC)c1 (centres undefined), the activation was 18.4% (active). Work on COc1ccccc1C(c1nnnn1CC1CCCO1)N1CCN(c2ccccc2)CC1 (centres undefined) yielded an activation of -1.76%. For COc1ccccc1NC(=O)c1ccc(N2CC3CC(C2)c2cccc(=O)n2C3)c(NC(=O)c2cccnc2)c1 (centres undefined), the activation was 3.35%. Compound COC(=O)c1ccc(CSc2nncn2C)cc1 has an activation of 4.16%. Compound Cc1cc(C)cc(C(=O)N(CCc2ccccc2)C2=CC3CCC(C2)N3C)c1 (centres undefined) has an activation of -10.4%. CCOC(=O)N1CCN(C(=O)CN(C2CCCCC2)S(C)(=O)=O)CC1 was tested, and the activation was 7.43%. Compound C/C(=N\OCC(=O)Nc1ccc(Br)cc1)c1cccs1 has an activation of -2.57%. For COC(=O)c1ccc(-c2c(-c3ccccc3)ncc3cc(OC)c(OC)cc23)cc1, the activation was 6.54%. CC(C)COC(=O)n1c(=O)oc2ccc(S(=O)(=O)N3CCCCC3)cc21 gave an activation of 0.93%. For CCc1ccc(CN(C)C(=O)C2CCC(=O)N(Cc3cccc(OC)c3)C2)nc1 (centres undefined), the activation was 6.04%. In the case of CCCCN1CC(N2CCN(Cc3cccc(C)c3)CC2)CS1(=O)=O (centres undefined), the activation is reported as 12.1%. For CC(C)CNC(=S)NNC(=O)c1ccccc1OC(F)F, the activation was 1.02%. In the case of O=C(CSc1nnc(Nc2ccccc2F)s1)NC1CCCC1, the activation is reported as -5.06%. Work on O=C(COC(=O)CCOc1ccccc1)Nc1cc(S(=O)(=O)N2CCCCC2)ccc1Cl yielded an activation of 2.8%. For CCOC(=O)c1cccc(NC(=O)C2CCN(c3ncnc4c3nc3n4CCCCC3)CC2)c1, the activation was -3.05%. CCOc1ccccc1NS(=O)(=O)c1cc2c3c(c1)C(C)C(=O)N3CCC2 (centres undefined) gave an activation of 5.3%. With COc1ccc2[nH]cc(CCN3C(=O)c4ccc(C(=O)O)cc4C3=O)c2c1 the activation was 19.3% (active). Work on Cc1ccc2[nH]cc(CCCN3C(=O)c4ccccc4C3=O)c2c1 yielded an activation of -2.51%. Compound CCCCN(C(=O)c1ccc(C)o1)c1c(N)n(CCCC)c(=O)[nH]c1=O has an activation of -12.3%. With COc1cccc(OC)c1OCCN1CCN(C(=O)c2ccco2)CC1 the activation was 14.4% (active). CC(=O)Nc1ccc(S(=O)(=O)N2CCC(N(C)CCC(C)C)CC2)cc1 was tested, and the activation was 6.97%. OC(COCCC12CC3CC(CC(C3)C1)C2)CN1CCCCC1 (centres undefined) gave an activation of -6.43%. Cc1cccc(CNC(=O)c2sc(=O)n(Cc3ccccc3C)c2C)c1 was tested, and the activation was -9.77%. For Cc1cc(C(=O)OC(C)C(=O)NC2CCCCC2C)c(C)o1 (centres undefined), the activation was 5.88%. Compound O=C(O)C1C2C=CC(O2)C1C(=O)Nc1ccccn1 (centres undefined) has an activation of -3.53%. In the case of CCCNC(=O)CCn1nc(-c2ccccc2)c2ccccc2c1=O, the activation is reported as 5.25%. In the case of CC(C)CC1C(=O)N(Cc2cn(Cc3ccco3)nn2)CCS(=O)(=O)N1Cc1ccc(-c2ccc(Cl)c(Cl)c2)cc1 (centres undefined), the activation is reported as -3.53%. For Cc1ccc(NS(=O)(=O)c2cccs2)cc1S(=O)(=O)N1CCCCCC1, the activation was -1.7%. C=CCNC(=O)C12CC3CC(C1)CC(C(=O)NCC=C)(C3)C2 was tested, and the activation was -0.48%. For Cc1cccc(N2CC(C)Cn3c2nc2c3c(=O)n(CC(=O)OCc3ccccc3)c(=O)n2C)c1 (centres undefined), the activation was 0.76%. Cc1c(Br)c([N+](=O)[O-])nn1CC(=O)Nc1sc2c(c1C(=O)OC(C)C)CCC(C)C2 (centres undefined) gave an activation of 2.43%. Cc1noc(C)c1S(=O)(=O)N(CC(=O)Nc1ccc2c(c1)OCCO2)c1ccc(C(C)C)cc1 was tested, and the activation was 18.8% (active). For Cc1cc(NC(=O)/C=C/C(=O)N(CC(=O)NC2CCCC2)c2ccc(F)cc2)no1, the activation was 5.36%. Work on COc1ccc2c(c1)C(=C(C#N)C#N)C(=O)N2CCc1ccccc1 yielded an activation of -0.11%.
